Where “and” joins values, the source holds several entries; their conditions need not be identical. Equal entries are not always repeated. Records with an inconclusive call do not appear. Calls of active or inactive are those of the source. The call rests on the fitted dose curve; in most records, active means well fitted cell-killing curve with a large enough effect in the repeat runs; inconclusive means weak or mixed curves, or effect the other way; inactive means no such curve, though single readings can be large or run the other way.
On the % scale 0 is the no-effect control and ±100 the full control effect; potency means the concentration at half of the fitted maximal effect.

A short description of the first experiment: qHTS assay to identify small molecule antagonists of the glucocorticoid receptor (GR) signaling pathway - cell viability counter screen (AID 720693). Further: nearly all actives have a fitted effect of over 55% in size. The settings on record: GR-bla HeLa viability, CellTiter-Glo luminescence, 18 h, with 5 nM dexamethasone present; series mostly up to 58.5 µM; viability change, negative = cytotoxic: at the top concentration.
Turning to `CS(=O)(=O)OCC(O)C(O)COS(C)(=O)=O` (stereo not given), the “viability change, negative = cytotoxic” value was 10.5% (inactive).
The same measure, in the same setting: under `CCC(Cc1c(I)cc(I)c(O)c1I)C(=O)O` (stereo not given) stands 2.87% (inactive).
For `CC(=O)[C@]1(O)Cc2c(O)c3c(c(O)c2[C@@H](O[C@H]2C[C@H](N)[C@H](O)[C@H](C)O2)C1)C(=O)c1c(O)cccc1C3=O`, the Potency was 3.01 µM (active).
In the case of `CC(CN(C)C)CN1c2ccccc2S(=O)(=O)c2ccccc21` (stereo not given), the “viability change, negative = cytotoxic” value is -5.06% (inactive).
Same read-out and setting: under `O=C1NC(=O)[C@H]2[C@@H]1[C@@H]1C=C[C@H]2C1` stands 20.3% (inactive).
On the same count and under the same terms, next, `S=C=Nc1ccc(N=C=S)cc1`: 17.4% (inactive); `N[C@H](CCC(=O)O)C(=O)O`: 17.9% (inactive).
As for `CCC(C)[C@H]1O[C@]2(C=C[C@@H]1C)C[C@@H]1C[C@@H](C/C=C(\C)[C@@H](O[C@H]3C[C@H](OC)[C@@H](O[C@H]4C[C@H](OC)[C@H](NC(C)=O)[C@H](C)O4)[C@H](C)O3)[C@@H](C)/C=C/C=C3\CO[C@@H]4[C@H](O)C(C)=C[C@@H](C(=O)O1)[C@]34O)O2` (stereo not given in full), the Potency is 7.56 µM (active) and 19 µM (active).
Turning to `CN1CCCC(CN2c3ccccc3Sc3ccccc32)C1` (stereo not given), the “viability change, negative = cytotoxic” value was -1.42% (inactive).
As to `C=Cc1c(C)c2cc3nc(cc4[nH]c(cc5nc(cc1[nH]2)C(C)=C5CCC(=O)OC)c(CCC(=O)O)c4C)[C@@]1(C)C3=CC=C(C(=O)OC)[C@H]1C(=O)OC`, the “viability change, negative = cytotoxic” value is -18.7% (inactive).
As to `CCCC(=O)Nc1ncnc2c1ncn2[C@@H]1O[C@@H]2COP(=O)(O)O[C@H]2[C@H]1OC(=O)CCC`, the “viability change, negative = cytotoxic” value was 11.1% (inactive).
`CC(=C\c1ccccc1)/C=C1/SC(=S)N(CC(=O)O)C1=O`: the “viability change, negative = cytotoxic” value was 1.52% (inactive).
With `O=P(O)(O)OC[C@H]1O[C@](O)(COP(=O)(O)O)[C@@H](O)[C@@H]1O`, the “viability change, negative = cytotoxic” value was -3.02% (inactive).
For `COc1cc2c(cc1OC)[C@@H](c1ccccc1)CN(C)CC2`, the “viability change, negative = cytotoxic” value is -10.8% (inactive).
The same measure, in the same setting: next, `CCN(CC)CCC(=O)N1c2ccccc2Sc2ccc(Cl)cc21`: 1.87% (inactive).
Same read-out and setting: next, `NCCCC[C@H](N)C(=O)O`: 13.7% (inactive); `CCCC(=O)N1CCCN(c2nc(N)c3cc(OC)c(OC)cc3n2)CC1`: 11% (inactive); `CCN1C(=O)NC(c2ccccc2)C1=O` (stereo not given): 4.03% [at 27 µM] (inactive).
On the same count and under the same terms, under `CCN(CC)CCC(=O)N1c2ccccc2Sc2ccc(C(F)(F)F)cc21` stands 2.77% (inactive); under `CCOC(=O)[C@@H](N)CS`, 5.03% (inactive).
Turning to `C[Se]CCC(N)C(=O)O` (stereo not given), the “viability change, negative = cytotoxic” value was 2.64% (inactive).
On the same count and under the same terms, under `O=[n+]1ccn([O-])c2ccccc21` stands -2.43% (inactive).
With `CCCOc1cc(N)ccc1C(=O)OCCN(CC)CC`, the “viability change, negative = cytotoxic” value was 11.2% [at 27 µM] (inactive).
In the case of `NC(=O)Oc1ccc(Cc2ccccc2)cc1`, the “viability change, negative = cytotoxic” value was 11% (inactive).
As for `CC(C)CCC[C@@H](C)[C@H]1CC(=O)C2=C3CC[C@H]4C[C@@H](O)CC[C@]4(C)[C@H]3CC[C@@]21C`, the “viability change, negative = cytotoxic” value was -5.41% (inactive).
Still for that read-out and setting: next, `CC1C(=O)CC2C3(C)CCC2(C(C)C(=O)O)C(=O)C13` (stereo not given): 5.19% (inactive); `CN(C)CCC=C1c2ccccc2C(C)(C)c2ccccc21`: -2.08% (inactive).
On to `CCC(CN)CC(C)CCNCC(O)CNCC(C)CC(CC)CN` (stereo not given), for which the “viability change, negative = cytotoxic” value was -6.68% (inactive).
Same read-out and setting: next, `C[C@H]1[C@@H](OC(=O)CCC(=O)O)O[C@@H]2OC3(C)CC[C@H]4[C@H](C)CC[C@@H]1[C@@]24OO3`: -24.6% (inactive); `O=C(/C=C/c1cccc(F)c1)NC1CC1`: 1.03% (inactive); `OCC(O)COc1ccc(Cl)cc1` (stereo not given): -9.26% (inactive).
Same read-out and setting: next, `CCC(=O)c1ccc2c(c1)N(CCCN1CCN(CCO)CC1)c1ccccc1S2`: -12.4% (inactive).
In the case of `O=P(O)(O)C(Sc1ccc(Cl)cc1)P(=O)(O)O`, the “viability change, negative = cytotoxic” value is -5.07% (inactive).
With `C[C@@H](O)[C@H]1C(=O)N2C(C(=O)[O-])=C(SC3Cn4cnc[n+]4C3)[C@H](C)[C@H]12` (stereo not given in full), the “viability change, negative = cytotoxic” value is -9.82% (inactive).
As for `CC(C)(C)C1(O)CCN2CC3c4ccccc4CCc4cccc(c43)C2C1` (stereo not given), the “viability change, negative = cytotoxic” value is 0.0697% (inactive).
On to `N[C@@H](C(=O)N[C@@H]1C(=O)N2C(C(=O)O)=C(CSc3cn[nH]n3)CS[C@H]12)c1ccc(O)cc1`, for which the “viability change, negative = cytotoxic” value is 0.409% (inactive).
On the same count and under the same terms, next, `C#C[C@]1(O)CC[C@H]2[C@@H]3CCC4=C/C(=N/O)CC[C@@H]4[C@H]3CC[C@@]21CC`: -16.8% (inactive); `CCOC(=O)CN[C@@H](C(=O)N1CC[C@H]1C(=O)NCc1ccc(/C(N)=N/O)cc1)C1CCCCC1`: -4.41% (inactive).

Another experiment can be described thus: qHTS assay for identifying genotoxic compounds that show differential cytotoxicity against isogenic chicken DT40 cell lines with known DNA damage response pathways - wild type cell line (AID 743012). Further: nearly all actives have a fitted effect of over 60% in size. As to conditions: DT40 wild type chicken cells viability, CellTiter-Glo, 40 h; series mostly up to 68.4 µM; activity change, negative = cytotoxicity: at the top concentration. The method in brief:
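Wild type DT40, 300 cells/well, ~0.5 h settle at 37 C/5% CO2; compounds in DMSO added by pintool; 40 h at 37 C/5% CO2; CellTiter-Glo, 30 min RT; luminescence.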
(Quantitative high-throughput screening tests each substance at several concentrations.)
On to `CS(=O)(=O)OCC(O)C(O)COS(C)(=O)=O` (stereo not given), for which the Potency was 8.41 µM (active).
As to `CCC(Cc1c(I)cc(I)c(O)c1I)C(=O)O` (stereo not given), the “activity change, negative = cytotoxicity” value is -2.46% (inactive).
For `CC(=O)[C@]1(O)Cc2c(O)c3c(c(O)c2[C@@H](O[C@H]2C[C@H](N)[C@H](O)[C@H](C)O2)C1)C(=O)c1c(O)cccc1C3=O`, the Potency is 18.8 nM (active) and 21.1 nM (active).
As to `CC(CN(C)C)CN1c2ccccc2S(=O)(=O)c2ccccc21` (stereo not given), the “activity change, negative = cytotoxicity” value was -19.8% (inactive).
On the same count and under the same terms, under `O=C1NC(=O)[C@H]2[C@@H]1[C@@H]1C=C[C@H]2C1` stands -0.632% (inactive).
Same read-out and setting: under `S=C=Nc1ccc(N=C=S)cc1` stands 15% (inactive); under `N[C@H](CCC(=O)O)C(=O)O`, 11.3% (inactive).
Turning to `CCC(C)[C@H]1O[C@]2(C=C[C@@H]1C)C[C@@H]1C[C@@H](C/C=C(\C)[C@@H](O[C@H]3C[C@H](OC)[C@@H](O[C@H]4C[C@H](OC)[C@H](NC(C)=O)[C@H](C)O4)[C@H](C)O3)[C@@H](C)/C=C/C=C3\CO[C@@H]4[C@H](O)C(C)=C[C@@H](C(=O)O1)[C@]34O)O2` (stereo not given in full), the Potency is 841 nM (active) and 1.68 µM (active).
On the same count and under the same terms, under `CN1CCCC(CN2c3ccccc3Sc3ccccc32)C1` (stereo not given) stands 7.5 µM (active).
With `CCCC(=O)Nc1ncnc2c1ncn2[C@@H]1O[C@@H]2COP(=O)(O)O[C@H]2[C@H]1OC(=O)CCC`, the “activity change, negative = cytotoxicity” value is 9.53% (inactive).
Still for that read-out and setting: under `CC(=C\c1ccccc1)/C=C1/SC(=S)N(CC(=O)O)C1=O` stands 2.37% (inactive).
Turning to `O=P(O)(O)OC[C@H]1O[C@](O)(COP(=O)(O)O)[C@@H](O)[C@@H]1O`, the “activity change, negative = cytotoxicity” value was 4.89% (inactive).
For the molecule `COc1cc2c(cc1OC)[C@@H](c1ccccc1)CN(C)CC2`, the Potency is 23.7 µM (active).
On the same count and under the same terms, under `CCN(CC)CCC(=O)N1c2ccccc2Sc2ccc(Cl)cc21` stands 8.41 µM (active).
For `NCCCC[C@H](N)C(=O)O`, the “activity change, negative = cytotoxicity” value was 9.19% (inactive).
Same read-out and setting: next, `CCCC(=O)N1CCCN(c2nc(N)c3cc(OC)c(OC)cc3n2)CC1`: -4.96% (inactive); `CCN1C(=O)NC(c2ccccc2)C1=O` (stereo not given): 6.53% [at 31.4 µM] (inactive).
In the case of `CCN(CC)CCC(=O)N1c2ccccc2Sc2ccc(C(F)(F)F)cc21`, the Potency is 5.96 µM (active).
As to `CCOC(=O)[C@@H](N)CS`, the “activity change, negative = cytotoxicity” value is -7.89% (inactive).
On the same count and under the same terms, next, `C[Se]CCC(N)C(=O)O` (stereo not given): 2.15% (inactive); `O=[n+]1ccn([O-])c2ccccc21`: 2.35% (inactive); `CCCOc1cc(N)ccc1C(=O)OCCN(CC)CC`: 4.29% [at 31.4 µM] (inactive).
Same read-out and setting: under `NC(=O)Oc1ccc(Cc2ccccc2)cc1` stands 0% (inactive).
For `CC(C)CCC[C@@H](C)[C@H]1CC(=O)C2=C3CC[C@H]4C[C@@H](O)CC[C@]4(C)[C@H]3CC[C@@]21C`, the Potency was 0.596 µM (active).
Take `CC1C(=O)CC2C3(C)CCC2(C(C)C(=O)O)C(=O)C13` (stereo not given): the “activity change, negative = cytotoxicity” value was 8.25% (inactive).
For the molecule `CN(C)CCC=C1c2ccccc2C(C)(C)c2ccccc21`, the Potency was 9.44 µM (active).
Take `CCC(CN)CC(C)CCNCC(O)CNCC(C)CC(CC)CN` (stereo not given): the “activity change, negative = cytotoxicity” value is 9.61% (inactive).
`C[C@H]1[C@@H](OC(=O)CCC(=O)O)O[C@@H]2OC3(C)CC[C@H]4[C@H](C)CC[C@@H]1[C@@]24OO3`: the Potency was 0.188 µM (active).
Consider `O=C(/C=C/c1cccc(F)c1)NC1CC1`, for which the “activity change, negative = cytotoxicity” value was 11.9% (inactive).
On the same count and under the same terms, under `OCC(O)COc1ccc(Cl)cc1` (stereo not given) stands -2.28% (inactive).
Take `CCC(=O)c1ccc2c(c1)N(CCCN1CCN(CCO)CC1)c1ccccc1S2`: the Potency is 2.66 µM (active).
Take `O=P(O)(O)C(Sc1ccc(Cl)cc1)P(=O)(O)O`: the “activity change, negative = cytotoxicity” value was 14.4% (inactive).
On the same count and under the same terms, under `C[C@@H](O)[C@H]1C(=O)N2C(C(=O)[O-])=C(SC3Cn4cnc[n+]4C3)[C@H](C)[C@H]12` (stereo not given in full) stands 4.52% (inactive).
`CC(C)(C)C1(O)CCN2CC3c4ccccc4CCc4cccc(c43)C2C1` (stereo not given): the Potency is 9.44 µM (active).
Turning to `N[C@@H](C(=O)N[C@@H]1C(=O)N2C(C(=O)O)=C(CSc3cn[nH]n3)CS[C@H]12)c1ccc(O)cc1`, the “activity change, negative = cytotoxicity” value is 0.341% (inactive).
Regarding `C#C[C@]1(O)CC[C@H]2[C@@H]3CCC4=C/C(=N/O)CC[C@@H]4[C@H]3CC[C@@]21CC`, the Potency is 16.8 µM (active).
As to `CCOC(=O)CN[C@@H](C(=O)N1CC[C@H]1C(=O)NCc1ccc(/C(N)=N/O)cc1)C1CCCCC1`, the “activity change, negative = cytotoxicity” value was -1% (inactive).

Values taken from PubChem BioAssay (Tox21).
